Assay results reported in PubChem BioAssay AID2501 (Southern Research Specialized Biocontainment Screening …, 2010).
Hit rate of the full screen: of about 2,200 compounds, about 1,200 (55%) were called active. So high a share suggests a set chosen from earlier hits. The list shows a part of the results. A number with no mark means an inactive call. The limit is not given here; nearly all actives have IC50 up to about 92 µM.

Test: counter assay for TAg ATPase ADP read-out – biochemical, ADP-Hunter, fluorescence, counter-screen (AID 2501);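 also: purified T antigen ATPase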;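 as to inhibition: 0% = enzyme with vehicle and 100% = reference inhibitor wells; higher means more inhibition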
Conditions: series mostly up to 100 µM; inhibition: at the top concentration

| Compound | IC50 | inhibition |
| --- | --- | --- |
| COc1ccc(/C=N/NC(=O)c2ccoc2C)cc1O | 5.08 µM (active) | – |
| CCN(CC)c1ccc(NC(=O)c2cccnc2)c(C)c1 | 6.37 µM (active) | – |
| COc1cc(/C=N/N2C(=O)C3C4C=CC(CC4)C3C2=O)ccc1O (centres undefined) | 5.67 µM (active) | – |
| CC1(C)OC(=O)C(=NNc2ccc(O)cc2)C(=O)O1 | 3.09 µM (active) | – |
| Cc1cc(-c2n[nH]c(=S)n2/N=C/c2cccs2)n[nH]1 | 52.3 µM (active) | – |
| COc1ccccc1NC(=O)c1c(NC(=O)CCC(=O)O)sc2c1CCCCC2 | – | 11.2% |
| O=C1c2ccccc2C(Nc2ccccc2F)N1c1cccnc1 (centres undefined) | – | -3.26% |
| O=c1c2ccccc2[nH]c2ccc(O)cc12 | 5.13 µM (active) | – |
| Oc1ccc(O)cc1 | 7.46 µM (active) | – |
| COc1ccccc1C(NC(C)=O)c1c(O)ccc2ccc(O)cc12 (centres undefined) | – | 0.8% [at 50 µM] |
| O=C(NCc1cccnc1)C(=O)Nc1cc2c3c(c1)CC(=O)N3CCC2 | – | -6.82% |
| CN(C)c1ccc(NC(=O)c2cccc(N3C(=O)CCC3=O)c2)cc1 | 6.4 µM (active) | – |
| CCOC(=O)C1(Cc2ccc(Cl)cc2)CCN(C(=O)CCc2ccncc2)CC1 | – | -4.52% |
| COc1cccc(NC(=O)CC2(CC(=O)O)CCCC2)c1 | – | -18.3% |
| CC(=O)Oc1cc(O)c2c(=O)c(OC(C)=O)c(-c3ccc(OC(C)=O)c(OC(C)=O)c3)oc2c1 | 16.6 µM (active) | – |
| O=C(Nc1ccc(Cl)c(Cl)c1)Oc1ccc(NC(=O)c2ccco2)cc1 | 23.2 µM (active) | – |
| O=C(O)[C@H]1CCCC[C@H]1C(=O)Nc1ccc(Nc2ccccc2)cc1 | 3.86 µM (active) | – |
| Cc1cccc(NC(=O)c2cc(Cl)nc3ccccc23)c1 | – | -15.5% |
| COc1cccc(CNC(=O)Cc2ccc(Br)cc2)c1 | – | 4.92% |
| COc1ccccc1C1/C(=C(/O)c2ccc(C)cc2)C(=O)C(=O)N1CC(C)O (centres undefined) | – | -24% |
| COc1ccccc1N1CSC2=C(C#N)C(c3ccc(SC)cc3)CC(=O)N2C1 (centres undefined) | 27.8 µM (active) | – |
| CC1(OC(=O)CCc2ccccc2)C(=O)C=C2C=C(c3ccc(C#N)cc3)N(Cc3ccco3)C=C2C1=O (centres undefined) | – | 21% |
| COc1cccc(/C=N/n2c(-c3cc(C)[nH]n3)n[nH]c2=S)c1O | 13.2 µM (active) | – |

| Compound | IC50 | inhibition |
| --- | --- | --- |
| CN(C)c1ccc(Nc2nc(N)c([N+](=O)[O-])c(N3CCOCC3)n2)cc1 | 4.28 µM (active) | – |
| Cc1cc(C)nc(NC(=O)c2ccc(Cl)cc2)n1 | – | -13.1% |
| COC(=O)CN1C(=O)[C@@H]2[C@H](C1=O)[C@@H]1CC(C(=O)OC)=C[C@@H](C(=O)OC)[C@@H]3C1=C(C(=O)[C@]3(C)NC(=O)c1ccccc1)[C@@H]2C | – | 25.3% |
| CN1CCN(CC(=O)Nc2c(C#N)cnn2-c2ccccc2)CC1 | – | -5.67% |
| CC(C(=O)Nc1ccc(C(=O)O)c(O)c1)N1C(=O)/C(=C\c2ccco2)SC1=S (centres undefined) | – | 21% |
| Cc1nc2ccc(NC(=O)c3cc([N+](=O)[O-])cc([N+](=O)[O-])c3Cl)cc2s1 | – | -16.9% |
| Cc1cs/c(=N\N=C\c2ccc(O)cc2)n1Cc1ccco1 | 5.01 µM (active) | – |
| O=[N+]([O-])c1cc(Cc2ccccc2)cc(C=Nc2ccc(N3CCOCC3)cc2)c1O | 3.16 µM (active) | – |
| Cc1cc(NC(=O)c2noc3c2CCCCC3)no1 | – | -7.35% |
| COc1cc(/C=N/Nc2nc3ccccc3[nH]c2=O)ccc1O | 8.65 µM (active) | – |
| COCc1cc(=O)n2[nH]c(-c3ccsc3-n3c(C)ccc3C)cc2n1 | – | -28.4% |
| CSc1nnc(-c2ccco2)c(-c2ccco2)n1 | – | -17.9% |
| N#Cc1c(Nc2ccccc2Cl)s[nH]c1=O | – | 27.8% |
| Cc1nnc(Nc2ccc(O)cc2)[nH]c1=O | 3.89 µM (active) | – |
| O=C(NNC(=O)c1ccccc1-n1cccc1)c1ccc(Cl)cc1Cl | – | -18% |
| C/C(=N\NC(=O)CSCc1ccc([N+](=O)[O-])cc1)c1ccccc1 | – | -42.9% |
| O=C(Nc1cccc2c1CCCC2)c1ccccc1Cl | – | -13.3% |
| Cc1ccc2nc(-c3ccccn3)c(NC3CCCC3)n2c1 | 10.1 µM (active) | – |
| O=C(O)c1cc(N/N=C/c2cccc3ccccc23)ccc1Cl | – | 23.8% |
| CC(=O)NCCC1CCCCN1Cc1nc(Cc2cccc(C(F)(F)F)c2)no1 (centres undefined) | – | 18.1% [at 50 µM] |
| Oc1ccc(/C=N/NC(=S)NCCN2CCOCC2)c(O)c1 | 4.25 µM (active) | – |
| O=C(COC(=O)COc1cccc(C(F)(F)F)c1)NC1CCCC1 | – | 2.64% |
| O=c1[nH]c2cc3c(cc2cc1CN(Cc1cccnc1)Cc1nnnn1Cc1ccco1)OCCO3 | – | -30.1% |

| Compound | IC50 | inhibition |
| --- | --- | --- |
| O=C(O)CC1(Cc2nc(-c3cccs3)no2)CCCC1 | – | -32.7% |
| CC(=O)Nc1ccccc1O | 2.63 µM (active) | – |
| O=c1c2c3c(sc2n2c(=S)[nH]nc2n1-c1ccccc1)CCC3 | 18.4 µM (active) | – |
| O=C(COc1ncnc2sccc12)N1CCN(c2ccccc2)CC1 | – | 1.41% |
| Oc1ccc(CCNc2c3ccccc3nc3ccccc23)cc1O | 6.72 µM (active) | – |
| O=C(O)CCNc1ccc(NCCC(=O)O)c2c1C(=O)c1ccccc1C2=O | 7.52 µM (active) | – |
| O=C1OCC/C1=C\c1ccc(O)cc1 | 7.82 µM (active) | – |
| CC(=O)c1cccc(S(=O)(=O)N2CCCC(c3nc(-c4ccc(C)o4)no3)C2)c1 (centres undefined) | – | 3.94% |
| Cc1nc(SCC(=O)N2CCOCC2)c2ccsc2n1 | – | -16.8% |
| Cc1c(N=C2C=C(Br)C(=O)C(Br)=C2)c(=O)n(-c2ccccc2)n1C | 50.9 µM (active) | – |
| O=C(c1ccc(Cl)cc1)C1CCCN(C(=O)c2csnn2)C1 (centres undefined) | – | 7.02% |
| CCCC[n+]1c2ccccc2cc2ccccc21 | – | 9.88% |
| CCS(=O)(=O)c1nc(S(=O)(=O)c2ccc(Cl)cc2)c(NCc2ccccn2)s1 | – | -28.7% |
| CCN(CC)c1ccc(/C=N/O)cc1 | 4.69 µM (active) | – |
| C#CCOCCOCCOCCNc1nc(N2CCN(C(=O)CCCCCCCCCCNC(=O)[C@H](CCCCN)n3cc(C[C@@H](C)CC)nn3)CC2)nc(N2CCN(C(=O)CCCCCCCCCCNC(=O)[C@H](CCCCN)n3cc(C[C@@H](C)CC)nn3)CC2)n1 | – | 0.98% |
| CCC(C)N(C(=O)COC(=O)/C=C/c1ccc(O)c(OC)c1)C1CCS(=O)(=O)C1 (centres undefined) | 19 µM (active) | – |
| CCN1/C(=C/C=C/c2sc3ccccc3[n+]2CC)Sc2ccccc21 | – | 12.2% [at 50 µM] |
| O=C(NC1CCCCCC1)c1cccnc1Sc1ccc(Cl)cc1 | – | 8.53% |
| O=C(CCn1c(=O)oc2cc(Cl)ccc21)Nc1ccc(O)cc1 | 3.84 µM (active) | – |
| CCN(CC)P(=O)(C(NC(=O)OC)C(F)(F)C(F)(F)C(F)(F)C(F)F)N(CC)CC (centres undefined) | – | 0.91% |
| COc1ccc(CC(=O)n2[nH]c(=O)ccc2=O)cc1OC | – | -3.65% |
| Oc1ccc(/C=N/n2c(COc3ccccc3)n[nH]c2=S)cc1O | 9.32 µM (active) | – |
| Cc1cc(-c2n[nH]c(=S)n2/N=C/C=C/c2ccco2)n[nH]1 | 97.4 µM (active) | – |
